Measurements from ChEMBL document CHEMBL1157539, “Thousands of chemical starting points for antimalarial lead identification” (Nature, 2010).

Tests used:
Type in all cases: functional
Plasmodium falciparum [1] = test: GSK_TCMDC: Inhibition of Plasmodium falciparum 3D7 in whole red blood cells, using parasite LDH activity as an index of growth. Test compounds present at 2uM
Plasmodium falciparum [2] = test: GSK_TCMDC: Inhibition of Plasmodium falciparum Dd2 in whole red blood cells, using parasite LDH activity as an index of growth. Test compounds present at 2uM
HepG2 = test: GSK_TCMDC: Percent inhibition of human HepG2 cell line. Test compounds present at 10uM.

| Structure (SMILES) | Inhibition (Plasmodium falciparum [1]) | Inhibition (Plasmodium falciparum [2]) | Inhibition (HepG2) |
| --- | --- | --- | --- |
| CNC(=O)C1Cc2c([nH]c3cc(Cl)ccc23)C2(CCN(CCc3ccccc3)CC2)N1 (stereo unspecified) | 91% | 3% | 14% |
| N=C(N)Nc1nc(-c2cccc(NC(=O)NCCc3c[nH]c4ccc(OCc5ccccc5)cc34)c2)cs1 | 100% | 30% | 0% |
| CC(C)CNCc1ccc(-c2cccc(CN(C(=O)NCCc3ccccc3)C3CCN(Cc4ccccc4)CC3)c2)cc1.O=C(O)C(F)(F)F | 100% | 94% | 91% |
| COc1cc(CS(C)(=O)=O)ccc1Nc1nccc(-c2c(-c3cccc(NC(=O)c4c(F)cccc4F)c3)nn3ccccc23)n1 | 92% | 71% | 46% |
| COc1ccc(NC(=O)c2csc(-c3cc(NC(=O)c4ccnc(N5CCCC5)c4)ccc3C)c2)cc1N1CCN(C)CC1.O=C(O)C(F)(F)F | 100% | 80% | 4% |
| CNc1ccc(CNCc2cccc(-c3ccc(-c4nc5ccccc5[nH]4)cc3)c2)cc1.O=C(O)C(F)(F)F | 100% | 80% | 18% |
| COc1ccc(-c2nc(NC(=O)CS(=O)(=O)c3ccc(OC)cc3)sc2C)cc1 | 95% | 89% | 6% |
| Cl.N=C(N)NN=Cc1c2ccccc2c(Cl)c2cc(Cl)ccc12 | 97% | 28% | 26% |
| CCOc1cc(NCCCNc2ncc([N+](=O)[O-])cc2C)nc2ccccc12 | 84% | 64% | 10% |
| Cc1nnsc1C(=O)Nc1cccc(-c2ccc(-c3nc4cccc(C)c4[nH]3)s2)c1 | 100% | 44% | 46% |
| C[C@@H](NC(=O)NC(CCN1CCC2(CC1)CN(S(C)(=O)=O)c1ccccc12)c1ccc(Cl)c(Cl)c1)c1ccccc1 (stereo partly specified) | 92% | 88% | 15% |
| Oc1cccc(Nc2nc(NCc3ccco3)c3ccccc3n2)c1 | 100% | 74% | 9% |
| COc1ccc2nc3cc(Cl)ccc3c(NCCc3ccccc3)c2c1.Cl | 94% | 82% | 0% |
| Oc1cc(NCCCNC2CCc3c(Cl)cc(Cl)cc32)nc2ccccc12 (stereo unspecified) | 100% | 29% | 3% |
| CCOc1cc(-c2nnc3[nH]c(=O)n(C)c(=O)c3n2)ccc1OC(C)C | 97% | 86% | 15% |
| COc1ccc(-c2cc(-c3nc4cc(CN)ccc4[nH]3)c(=O)n(C)c2)cc1OC | 85% | 56% | 0% |
| O=C(c1ccc(F)cc1)N1CCOC(CCN2CCC(c3ccccc3)CC2)(c2ccc(Cl)c(Cl)c2)C1 (stereo unspecified) | 88% | 84% | 29% |
| COc1cc([N+](=O)[O-])ccc1NC(=O)c1cc(Cl)ccc1O | 87% | 100% | 92% |
| Cc1ccc(C)c(CC(=O)N2CCC(n3c(C)nc4ccc(F)cc43)CC2)c1 | 100% | 99% | 0% |
| OC(CN1CCN(Cc2ccccc2)CC1)Cn1c(-c2ccccc2)c(-c2ccccc2)c2ccccc21 (stereo unspecified) | 98% | 97% | 0% |
| O=C(Nc1ccc(-c2ccccc2)cc1)Nc1cccc(Cn2nc(Cl)c(N3CCNCC3)cc2=O)c1.O=C(O)C(F)(F)F | 100% | 79% | 15% |
| Br.CC(CON1C(N)=NC(N)=NC1(C)C)c1ccc(Cl)cc1Cl (stereo unspecified) | 97% | 95% | 64% |
| CN1CCC(N2CCN(Cc3cccc(-c4ccc(-c5nc6cc(C(F)(F)F)ccc6[nH]5)cc4)c3)CC2)CC1.O=C(O)C(F)(F)F | 100% | 91% | 100% |
| Cc1cc(C(F)(F)F)n2nc(C3CCN(Cc4cc(C)c(O)c(C)c4)C3)cc2n1.O=C(O)CC(O)(CC(=O)O)C(=O)O (stereo unspecified) | 98% | 99% | 34% |
| CCn1c(Sc2ccc(C#N)c([N+](=O)[O-])c2)nnc1-c1ccc(Cl)cc1 | 97% | 93% | 0% |
| Cc1cnc(N2CCN(CC3CCN(C)CC3)CC2)nc1Oc1ccc(-n2ccnc2)cc1.O=C(O)C(F)(F)F | 99% | 66% | 9% |
| Cc1cccc2nc(-c3ccc(-c4cccc(CN5CCC(CCN6CCCCC6)CC5)c4)s3)[nH]c12.O=C(O)C(F)(F)F | 100% | 100% | 99% |
